Inconclusive results are not listed. The source made the active and inactive calls. The calls were made as follows, unless noted: active = hit-call score of the fitted dose curve at least 0.9, where 1 is the maximum; inconclusive = response in the unintended direction; inactive = score below 0.9.
Columns and labels:
[1] = Tanguay_ZF_120hpf_YSE_legacy: (Legacy) Oregon State University Tanguay Lab 120 Hour Post-fertilization zebrafish Assay for Yolk Sac Edema (AID 2283634);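 as to AC50: actives raise the incidence of yolk sac edema above the DMSO baseline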
Summary of the method: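 Single dechorionated embryos were held in sealed plates at 28C with test chemical (0.64% DMSO final) from 6 hpf until 120 hpf. Edema of the yolk sac was then recorded as a binary endpoint; non-mortality endpoints were skipped for dead embryos.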

[2] = Tanguay_ZF_120hpf_AXIS_legacy: (Legacy) Oregon State University Tanguay Lab 120 Hour Post-fertilization zebrafish Assay for Body Axis Malformation (AID 2283635);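 as to AC50: potency for an increased fraction of larvae scored with body axis malformation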
Summary of the method: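 Each dechorionated embryo was exposed alone from 6 hpf, with DMSO at 0.64% (vol/vol) and trimethyltin chloride 5 uM as positive control. Axis malformation was recorded at 120 hpf unless the embryo had died.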

[3] = Tanguay_ZF_120hpf_EYE_legacy: (Legacy) Oregon State University Tanguay Lab 120 Hour Post-fertilization zebrafish Assay for Eye Malformation (AID 2283636);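 also: binary presence or absence of eye malformation scored by brightfield in 120 hpf larvae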
Summary of the method: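 Static waterborne exposure of dechorionated zebrafish embryos (strain Tropical 5D), 6 to 120 hpf, sealed plates at 28C, 0.64% DMSO vehicle. Eye malformation is scored as a binary endpoint, with gain of signal analysed relative to DMSO.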

[4] = Tanguay_ZF_120hpf_SNOU_legacy: (Legacy) Oregon State University Tanguay Lab 120 Hour Post-fertilization zebrafish Assay for Snout Malformation (AID 2283637)
Summary of the method: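 Dechorionated zebrafish, individually housed from 6 hpf in covered, sealed wells at 28C with 0.64% DMSO vehicle, were examined at 120 hpf for snout malformation. Responses were binary and analysed positive-direction relative to DMSO.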

[5] = Tanguay_ZF_120hpf_JAW_legacy: (Legacy) Oregon State University Tanguay Lab 120 Hour Post-fertilization zebrafish Assay for Jaw Malformation (AID 2283638);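 as to AC50: active means more embryos with jaw malformation than DMSO controls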
Summary of the method: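 Wild-type 5D embryos, chorion removed at 4 hpf, dosed singly from 6 hpf; 28C static, sealed, foil-covered, to 120 hpf. Endpoint: jaw defect yes/no (brightfield); mortality excludes scoring.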

[6] = Tanguay_ZF_120hpf_OTIC_legacy: (Legacy) Oregon State University Tanguay Lab 120 Hour Post-fertilization zebrafish Assay for Otic Vesicle Malformation (AID 2283639)
Summary of the method: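 Wild-type zebrafish larvae, whole-embryo exposure from early stage to 120 hpf at 28C. Binary brightfield scoring of otic vesicle morphology, fitted in the positive direction against the DMSO baseline.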

[7] = Tanguay_ZF_120hpf_PE_legacy: (Legacy) Oregon State University Tanguay Lab 120 Hour Post-fertilization zebrafish Assay for Pericardial Edema (AID 2283640);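 as to AC50: potency for increased incidence of pericardial edema versus DMSO baseline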
Summary of the method: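 Zebrafish larvae are exposed from early development to 120 hpf at 28C, with 0.64% DMSO final. Each surviving larva receives a yes/no pericardial edema call by brightfield imaging, analysed relative to the DMSO baseline.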

[8] = Tanguay_ZF_120hpf_SOMI_legacy: (Legacy) Oregon State University Tanguay Lab 120 Hour Post-fertilization zebrafish Assay for Somite Malformation (AID 2283647)
Summary of the method: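 Somitogenesis defects are recorded as binary calls in whole larvae at 120 hpf after continuous static chemical exposure starting at 6 hpf in dechorionated 5D embryos. DMSO serves as negative control and baseline.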

[9] = Tanguay_ZF_120hpf_PFIN_legacy: (Legacy) Oregon State University Tanguay Lab 120 Hour Post-fertilization zebrafish Assay for Pectoral Fin Malformation (AID 2283648);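 also: each larva judged yes or no for fin defect by brightfield with dead larvae skipped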
Summary of the method: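 Scoring of pectoral fin malformation was binary, made at 120 hpf on larvae exposed statically from 6 hpf after enzymatic chorion removal. Activity was fitted upward relative to DMSO controls at 0.64% (vol/vol).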

[10] = Tanguay_ZF_120hpf_CFIN_legacy: (Legacy) Oregon State University Tanguay Lab 120 Hour Post-fertilization zebrafish Assay for Caudal Fin Malformation (AID 2283649)
Summary of the method: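 Single dechorionated 5D wild-type embryos are dosed at 6 hpf (final DMSO 0.64%) and held statically at 28C. Caudal fin malformation is recorded as present or absent at 120 hpf under brightfield, excluding dead embryos.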

[11] = Tanguay_ZF_120hpf_PIG_legacy: (Legacy) Oregon State University Tanguay Lab 120 Hour Post-fertilization zebrafish Assay for Pigmentation Malformation (AID 2283650)
Summary of the method: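 Endpoint is incidence of abnormal pigmentation at 120 hpf in dechorionated 5D zebrafish exposed singly from 6 hpf at 28C, DMSO vehicle at 0.64%. Embryos dying by 24 or 120 hpf are excluded from scoring.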

[12] = Tanguay_ZF_120hpf_CIRC_legacy: (Legacy) Oregon State University Tanguay Lab 120 Hour Post-fertilization zebrafish Assay for Circulatory Malformation (AID 2283651)
Summary of the method: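 Binary circulatory-malformation call at 120 hpf via brightfield imaging, relative to DMSO controls. Embryos (5D strain, chorion removed) received static, light-shielded exposure at 28C.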

[13] = Tanguay_ZF_120hpf_SWIM_legacy: (Legacy) Oregon State University Tanguay Lab 120 Hour Post-fertilization zebrafish Assay for Swim Bladder Malformation (AID 2283654);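 also: swim bladder malformation in each larva scored yes or no under brightfield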
Summary of the method: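 Static waterborne exposure of single dechorionated Tropical 5D zebrafish embryos, 6–120 hpf, 28C, 0.64% DMSO final. Read-out: swim bladder malformation, present/absent, relative to DMSO negative control; trimethyltin chloride 5uM served as positive control.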

[14] = Tanguay_ZF_120hpf_TRUN_legacy: (Legacy) Oregon State University Tanguay Lab 120 Hour Post-fertilization zebrafish Assay for Truncated Body (AID 2283655)
Summary of the method: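 Single dechorionated zebrafish embryos received test chemical from 6 hpf in 0.64% DMSO, kept at 28C. At 120 hpf, brightfield inspection noted any truncated body.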

[15] = Tanguay_ZF_120hpf_NC_legacy: (Legacy) Oregon State University Tanguay Lab 120 Hour Post-fertilization zebrafish Assay for Notochord and Tail Malformation (AID 2283656)
Summary of the method: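 Binary notochord-distortion calls, made by brightfield inspection, form the read-out; activity is fitted in the positive direction against DMSO. Exposure ran statically from 6 to 120 hpf at 28C with 0.64% DMSO.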

[16] = Tanguay_ZF_120hpf_BRAI_legacy: (Legacy) Oregon State University Tanguay Lab 120 Hour Post-fertilization zebrafish Assay for Brain Malformation (AID 2283641)
Summary of the method: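 Static exposure of staged wild-type embryos until 120 hpf, kept at 28C with light excluded and final DMSO of 0.64% (vol/vol). Presence or absence of brain malformation was noted under brightfield; mortality precluded scoring.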

[17] = read-out: solute carrier (SLC22A6), SLC22A6 (gene 9356); assay: LTEA_HepaRG_SLC22A6: Life Technologies and Expression Analysis (LTEA) Assay for solute carrier (SLC22A6) using HepaRG (AID 2283653; active = hit-call score of the fitted dose curve at least 0.9, where 1 is the maximum; inactive = score below 0.9); settings: mRNA level, 48 h; actives raise or lower the signal
Summary of the method: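 Gene-expression endpoint in HepaRG hepatic cells: duplicate 8-point concentration-response, highest 100 uM, 48 h treatment in serum-free medium with 0.5% DMSO. SLC22A6 expression measured by qRT-PCR, normalised to ACTB/GAPDH/POLR2A.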

[18] = read-out: solute carrier (SLC10A1), SLC10A1 (gene 6554); assay: LTEA_HepaRG_SLC10A1: Life Technologies and Expression Analysis (LTEA) Assay for solute carrier (SLC10A1) using HepaRG (AID 2283657; active = hit-call score of the fitted dose curve at least 0.9, where 1 is the maximum; inactive = score below 0.9); settings: mRNA level, 48 h; actives raise or lower the signal
Summary of the method: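 Cryopreserved HepaRG cells are thawed, plated and cultured 48 h; medium is then switched to serum-free induction medium and chemicals added (8 points, max 100 uM, 0.5% DMSO). After 48 h, RNA is isolated and SLC10A1 quantified by qRT-PCR.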

[19] = read-out: matrix metalloproteinase-1 (MMP1), MMP1 (gene 4312); assay: LTEA_HepaRG_MMP1: Life Technologies and Expression Analysis (LTEA) Assay for matrix metalloproteinase-1 (MMP1) using HepaRG (AID 2283658; active = hit-call score of the fitted dose curve at least 0.9, where 1 is the maximum; inactive = score below 0.9); settings: mRNA level, 48 h; actives raise or lower the signal
Summary of the method: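 In this screen, human liver HepaRG cultures receive each chemical in duplicate for 48 h (top 100 uM, 0.5% DMSO). MMP1 expression is then quantified by TaqMan qRT-PCR with ACTB/GAPDH/POLR2A normalization.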

Measured: AC50

CCCCCCCCCCCCCN1CC(C)OC(C)C1 (configuration not stated)
inactive: [1] | [2] | [3] | [4] | [5] | [6] | [7] | [8] | [9] | [10] | [11] | [12] | [13] | [14]

Oc1ccc2ccc3cccc4ccc1c2c34
inactive: [12]
active: [1] 13.7 µM | [2] 13.1 µM | [3] 44.9 µM | [4] 44.2 µM | [5] 46.8 µM | [6] 11.2 µM | [7] 50.4 µM | [8] 18.4 µM | [9] 12.2 µM | [10] 12.4 µM | [11] 44 µM | [13] 48.3 µM | [14] 46.5 µM | [15] 11 µM

[O-][Cl+]O
inactive: [1] | [2] | [3] | [4] | [5] | [6] | [7] | [16] | [8] | [9] | [10] | [11] | [12] | [13]

Nc1ccc(Cc2ccc(N)cc2)cc1
inactive: [1] | [2] | [3] | [4] | [5] | [6] | [7] | [8] | [9] | [10] | [11] | [13] | [15]

CCCCCOC(=O)c1ccccc1C(=O)OCCCCC
inactive: [1] | [2] | [3] | [4] | [5] | [6] | [7] | [16] | [8] | [9] | [11] | [12] | [13] | [14] | [15]

OCCCl
inactive: [1] | [2] | [3] | [4] | [5] | [6] | [7] | [16] | [8] | [9] | [10] | [12] | [13] | [15]

CCOC(=O)[C@]1(c2ccccc2)Oc2ccccc2[C@@H]1N
inactive: [1] | [2] | [3] | [4] | [5] | [6] | [7] | [16] | [8] | [12] | [13] | [14] | [15]

COC(=O)c1ccccc1N
inactive: [1] | [2] | [3] | [4] | [5] | [6] | [7] | [16] | [8] | [10] | [12] | [13] | [14] | [15]

CO[C@@H]1[C@H](OC(=O)NC(=O)CCl)CC[C@]2(CO2)[C@H]1[C@@]1(C)O[C@@H]1CC=C(C)C
active: [1] 0.0035 µM | [4] 0.239 µM | [5] 0.0405 µM | [7] 0.0102 µM | [18] 0.389 µM
inactive: [2] | [3] | [6] | [16] | [8] | [9] | [10] | [12] | [17] | [13] | [14] | [15] | [19]

Nc1ccc(N=Nc2ccccc2)cc1
inactive: [1] | [2] | [3] | [4] | [5] | [6] | [16] | [8] | [9] | [12] | [13] | [14]
active: [7] 25.6 µM

CCCSC(=O)N(CCC)CCC
inactive: [1] | [2] | [3] | [4] | [5] | [6] | [7] | [16] | [8] | [9] | [10] | [12] | [13] | [14] | [15]

CCC[CH2][Sn]([Cl])([CH2]CCC)[CH2]CCC
inactive: [1] | [2] | [3] | [4] | [5] | [6] | [7] | [8] | [9] | [10] | [11] | [12] | [13] | [14] | [15]

Nc1ccc(Oc2ccc(N)cc2)cc1
inactive: [1] | [2] | [3] | [4] | [5] | [6] | [7] | [8] | [9] | [10] | [11] | [12] | [13] | [15]

CC(O)CCO (configuration not stated)
inactive: [1] | [2] | [3] | [4] | [5] | [6] | [7] | [16] | [8] | [9] | [10] | [11] | [12] | [13] | [14] | [15]

OCCOCCO
inactive: [1] | [2] | [3] | [4] | [5] | [6] | [7] | [8] | [9] | [10] | [11] | [13] | [14] | [15]

O=C(Oc1ccc(Br)cc1)N1CCN2CCC1CC2
inactive: [1] | [3] | [4] | [5] | [6] | [16] | [8] | [9] | [10] | [12] | [13] | [14] | [15]
active: [2] 38.3 µM | [7] 9.47 µM
